High-throughput results from PubChem.
CD40 NFkB inh = inhibitors of CD40-induced NF-kB signaling, primary screen, BL2 cells, luciferase reporter, single point; AID 1053188, 2014; 0.94% of 83,000 active; inhibition, % at 10 µM; CD40L-induced, 4 h;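 active = mean inhibition of at least 50% with a set share of replicates also reaching that level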
Of the large screens only hits and unclear results are named; the others gave an inactive call; ! = a repeat was not active; [ ] = dose if it differs, or a comment. The sample as a whole holds a higher share of hits than the screen did.

COc1ccc(CN=C2NN=C(c3cccc(OC)c3)CS2)cc1	none
C=C1C(=O)OC2C1C(OC(=O)C(C)=CC)CC(=C)C1C(O)C3OC3(C)C21O (centres undefined)	none
COc1cccc(CC(=O)n2nc(N)c3cc4ccc(OC)cc4nc32)c1	none
C[C@H](CO)N1C[C@H](C)[C@@H](CN(C)Cc2ccc(Cl)c(Cl)c2)Oc2ccc(NS(=O)(=O)c3ccc(Cl)cc3)cc2CC1=O	none
CC(C)(C)[S@@](=O)N1Cc2cc(C(=O)NCCc3ccncc3)nc(-c3cccc(-c4ccc(C#N)cc4)c3)c2[C@H]1CCO	none
C[C@@H]1CN([C@H](C)CO)C(=O)c2c(c3ccccc3n2C)-c2ccccc2CO[C@H]1CN(C)Cc1ccccc1C(F)(F)F	none
O=S(=O)(c1cccc(F)c1)N1[C@@H]2CNC[C@H]1C2c1ccc(/C=C/c2ccccc2)cc1 (some centres undefined)	none
CN(C)CCCNC(=O)C[C@H]1CC[C@H]2[C@@H](COC[C@@H](O)CN2CC2CCCC2)O1	none
COc1ccc(C#Cc2ccc([C@H]3[C@H]4CN(C(=O)c5ccncc5)CCCCN4[C@H]3CO)cc2)cc1	CD40 NFkB inh 53[25 µM]
N#C[C@H]1[C@@H](c2ccccc2-c2ccccc2F)[C@@H](CO)N1C(=O)C1CCOCC1	none
CN(C)C(=O)c1cccc(-c2ccc3c(c2)[C@@H]2[C@@H](CCN2C(=O)C2CCCCC2)[C@@H](CO)N3)c1	none
C[C@@H]1CN([C@H](C)CO)C(=O)c2c(c3ccccc3n2C)-c2ccccc2CO[C@@H]1CN(C)S(=O)(=O)c1ccc([N+](=O)[O-])cc1	none
CC12C=CC(=O)C=C1CCC1C3CCC(O)(C(=O)CO)C3(C)CC(O)C12F (centres undefined)	none
O=C(/C=C/c1ccccc1)c1ccccc1	none
C[C@H](NC(=O)C[C@H]1C=C[C@@H](NC(=O)c2cccnc2)[C@H](CO)O1)c1ccccc1	none
Cc1ncn(-c2ccc(C(=O)Oc3ccccc3)cn2)n1	CD40 NFkB inh 37.7
C[C@@H]1CN([C@H](C)CO)C(=O)c2ccccc2-c2ccccc2CO[C@H]1CN(C)C(=O)C1CC1	none
N#Cc1cccc(-c2ccc(C3[C@H]4CNC[C@@H]3N4Cc3cccc(F)c3)cc2)c1 (some centres undefined)	none
CCN(CC)CCCNS(=O)(=O)c1ccc(OC)cc1	none
C=C1CC(Cn2cc(Br)c(=O)[nH]c2=O)(c2ccc(-c3ccccc3)cc2)OC1=O (centres undefined)	CD40 NFkB inh 64
CCCC(NS(=O)(=O)c1ccc(C)cc1)C(=O)O (centres undefined)	none
COc1ccccc1C(=O)NC1=NCCS1	none
C[C@@H]1C[C@H]2[C@@H]3CCC4=CC(=O)C=C[C@]4(C)[C@@]3(F)[C@@H](O)C[C@]2(C)[C@@]1(O)C(=O)COP(=O)(O)O	CD40 NFkB inh 51.5
COc1cccc(-c2ccc(C3[C@H]4CNC[C@@H]3N4S(=O)(=O)c3cccc(Cl)c3)cc2)c1 (some centres undefined)	none
c1csc(C2=NNC(=NC3CCCCC3)SC2)c1	none
CC(=O)Nc1ccc(C=CC=Cc2cccc([N+](=O)[O-])c2)cc1	none
COC(=O)C(CCCN=C(N)N)NC(=O)CCCc1c(-c2ccccc2)[nH]c2c(F)cc(F)cc12 (centres undefined)	none
COc1ccc(NC(=O)N(C)C[C@@H]2OCCCC[C@@H](C)Oc3ccc(NC(=O)Nc4ccccc4)cc3C(=O)N([C@H](C)CO)C[C@H]2C)cc1	none
Cc1ccccc1S(=O)(=O)Nc1ccc2c(c1)C(=O)N(C)[C@H]1CC[C@H](CC(=O)O)O[C@@H]1CO2	none
O=C(Cc1ccncc1)Nc1ccc2c(c1)[C@H]1C[C@H](CC(=O)N3CCc4ccccc4C3)O[C@@H](CO)[C@H]1O2	none
Cc1cc(Sc2nnc(/N=C/N(C)C)s2)c2ccccc2n1	CD40 NFkB inh 83.6
c1ccc(CN=C2NN=C(c3cc4ccccc4o3)CS2)cc1	none
C[C@H]1CN(C)C(=O)Cc2cc(NS(C)(=O)=O)ccc2O[C@@H]1CN(C)C	none
CC(C)C#Cc1ccc([C@@H]2[C@H]3CN(C(=O)NC4CCCCC4)CC(=O)N3[C@H]2CO)cc1	none
CC(=O)NC(CC(C)C)C(=O)NC(Cc1ccccc1)C(=O)CCl (centres undefined)	none
CC(C)NC(=O)Nc1ccc2c(c1)C(=O)N([C@H](C)CO)C[C@@H](C)[C@@H](CN(C)C(=O)Nc1ccccc1)OCCCC[C@@H](C)O2	none
C[C@@H]1CN([C@@H](C)CO)C(=O)c2cc(NC(=O)CCN3CCOCC3)ccc2O[C@@H]1CN(C)Cc1ccc(C(F)(F)F)cc1	none
CCOc1ccc(S(=O)(=O)N2CCCC(C(=O)NCc3ccccn3)C2)cc1Cl (centres undefined)	none
N#CC(C#N)=C(N)/C(C#N)=C/c1cc(O)c(O)c(O)c1	none
COc1ccccc1OCC(=O)O	none
CCS(=O)(=O)N(C)C[C@@H]1OCc2ccccc2-c2c(n(C)c3ccccc23)C(=O)N([C@@H](C)CO)C[C@@H]1C	none
COc1ccc(NC(=O)N2C[C@@H]3N[C@H](C2)C3c2ccc(-c3ccncc3)cc2)cc1 (some centres undefined)	none
C[C@@H]1CN([C@@H](C)CO)C(=O)c2c(c3ccccc3n2C)-c2ccccc2CO[C@H]1CN(C)Cc1cccc(C(F)(F)F)c1	CD40 NFkB inh 78[25 µM]
Cc1cccc2sc(N(CCN3CCOCC3)C(=O)CCS(=O)(=O)c3ccccc3)nc12	none
COc1ccc(NC(=O)N2C[C@@H]3N[C@H](C2)[C@@H]3c2ccc(-c3ccc(OC)cc3)cc2)cc1	CD40 NFkB inh 63
C[C@H]1CN([C@@H](C)CO)C(=O)Cc2cc(NC(=O)Cc3cn(C)c4ccccc34)ccc2O[C@H]1CN(C)Cc1ccc(C(F)(F)F)cc1	CD40 NFkB inh 76.1[25 µM]
COC(=O)C1=C(C)NC(C)=C(C(=O)OCCCN2CCC(c3ccccc3)(c3ccccc3)CC2)[C@H]1c1cccc([N+](=O)[O-])c1	CD40 NFkB inh 61.2[25 µM]
CO[C@H]1CN(C)C(=O)c2cc(NC(=O)C3CCCC3)ccc2OC[C@H](C)N(C)C[C@H]1C	none
COc1ccc2cc3c(N)nn(C(=O)c4cccc(F)c4)c3nc2c1	none
C[C@H]1CN([C@@H](C)CO)C(=O)CCCn2cc(nn2)CO[C@@H]1CN(C)CC1CCCCC1	none
CS(=O)(=O)Nc1ccc2c(c1)[C@@H]1C[C@@H](CC(=O)NCc3ccncc3)O[C@@H](CO)[C@@H]1O2	none
COc1ccc(C(=O)NCC(=O)NCCc2c[nH]c3ccccc23)cc1OC	none
COc1ccc(-c2ccc3n(c2=O)C[C@H]2[C@H](CO)[C@@H](C(=O)N(C)C)[C@@H]3N2Cc2cncnc2)cc1	none
Nn1c(-c2ccccn2)nnc1-c1ccccn1	none
Cc1ccc(S(=O)(=O)N(C)C[C@H]2OCCCC[C@H](C)Oc3ccc(NS(=O)(=O)c4ccccc4)cc3C(=O)N([C@@H](C)CO)C[C@H]2C)cc1	none
C[n+]1c(-c2ccccc2)cc2c(=Cc3ccc([N+](=O)[O-])cc3)c3ccccc3n21	CD40 NFkB inh 110.0
COC(=O)C1=C(C(=O)OC)C(C(=O)OC)C(C(=O)OC)C(C(=O)OC)(C(=O)OC)C(C(=O)OC)=C1C(=O)OC (centres undefined)	CD40 NFkB inh 75
O=C(C[C@H]1CC[C@H]2[C@@H](COC[C@H](O)CN2Cc2cc(F)cc(F)c2)O1)Nc1nccs1	none
Cc1cc(C(=O)NCCCC(=O)O)c(C)o1	none
C[C@@H]1CN([C@H](C)CO)C(=O)c2c(c3ccccc3n2C)-c2ccccc2CO[C@H]1CN(C)S(=O)(=O)c1ccc([N+](=O)[O-])cc1	none
CC(=O)Nc1ccc(Sc2ccc([N+](=O)[O-])o2)cc1	CD40 NFkB inh 86
CCCNC(=O)C[C@@H]1C[C@@H]2c3cc(NC(=O)COC)ccc3O[C@@H]2[C@H](CO)O1	none
CC(=O)Nc1cccc2c1O[C@H](CN(C)C)[C@H](C)CN(C)C2=O	none
CC(C)NC(=O)N1Cc2cc(C(=O)NC3Cc4ccccc4C3)nc(-c3cccc(-c4cccnc4)c3)c2[C@@H]1CCO	CD40 NFkB inh 57[25 µM]
